Test results published in PubChem BioAssay (Tox21).
Records with an inconclusive call do not appear. Entries that show only a call come without a potency. Active and inactive are the calls of the source. Calls come from the whole dose curve; as a rule, active = well fitted cell-killing curve with a large enough effect in the repeat runs; inconclusive = weak or mixed curves, or effect the other way; inactive = no such curve, though single readings can be large or run the other way.

assay: qHTS assay to identify small molecule antagonists of the peroxisome proliferator-activated receptor gamma (PPARg) signaling pathway - cell viability counter screen (AID 743194); settings: PPARg-bla HEK293H viability, CellTiter-Glo luminescence, 17 h, co-treated with 50 nM rosiglitazone; series mostly up to 62.6 µM; note: nearly all actives have a fitted effect of over 55% in size
Text: U.S. Tox21 Program National Center for Advancing Translational Sciences [NCATS] NIH Chemical Genomics Center [NCGC] U.S. Environmental Protection Agency [EPA] National Institutes of Environmental Health Sciences [NIEHS] National Toxicology Program [NTP] U.S. Food and Drug Administration [FDA] Tox21 Assay Overview: The peroxisome proliferator-activated receptors (PPARs) are lipid-activated transcription factors of the nuclear receptor superfamily with three distinct subtypes namely PPAR alpha, PPAR delta (also called PPAR beta) and PPAR gamma (PPARg). All these subtypes heterodimerize with Retinoid X receptor (RXR) and these heterodimers regulate transcription of various genes. PPAR-gamma receptor (glitazone receptor) is involved in the regulation of glucose and lipid metabolism. To identify the compounds that activate PPAR-gamma signaling, GeneBLAzer PPAR gamma UAS-bla HEK293H cell line (Invitrogen, Carlsbad, CA, USA) containing a beta-lactamase reporter gene under the control of an Upstream Activator Sequence (UAS) was used to screen the Tox21 compound library. The cytotoxicity of the Tox21 compound library against the PPARg-bla cell line was tested in parallel by measuring the cell viability using CellTiter-Glo assay in the same wells.
Tox21 Assay Protocol Summary: PPARg-bla cells were dispensed at 3000 cells/5uL/well in 1536-well black wall/clear bottom plates using a Multidrop Combi (Thermo Fisher Scientific, Waltham, MA) dispenser. After the assay plates were incubated at 37 C and 5% CO2 for 5 h, 23 nL of compounds dissolved in DMSO, positive controls or DMSO only was transferred to the assay plate by a Pintool station (Kalypsys, San Diego, CA), followed by addition of 1ul Rosiglitazone (50 nM, final concentration in the wells). The assay plates were incubated at 37 C for 17 h, and then 1 uL of LiveBLAzerTM B/G FRET substrate was added using a Bioraptr Flying Reagent Dispenser (FRD) workstation (Beckman Coulter, Indianapolis, IN, USA). The assay plates were incubated at room temperature for 1 h and fluorescence intensity was measured by an Envision plate reader (PerkinElmer, Shelton, CT). For cell viability readout that measures cytotoxicity, 4 ul/well of CellTiter-Glo reagent was added into the assay plates using a Flying Reagent Dispenser. After 30 min incubation at room temperature, the luminescence intensity in the plates was measured using a ViewLux plate reader (PerkinElmer).
Potency is the fitted concentration of half-maximal effect.

For `C#CC(C)(O)CC(C)C` (stereo not given), which Potency is on record?
Its Potency is “inactive”.

With `CCOC(=O)[C@H](CCc1ccccc1)N[C@@H](C)C(=O)N1CCC[C@H]1C(=O)O` as the compound, how does the Potency read?
Its Potency is “inactive”.

Which Potency does the source give for `COCCOC(=O)CC#N` here?
Its Potency is “inactive”.

With `O=C(O)c1ccccc1S` as the compound, how does the Potency read?
Its Potency is “inactive”.

Which Potency does the source give for `O=[N+]([O-])c1ccc(Oc2ccc([N+](=O)[O-])cc2)cc1` here?
The Potency was “inactive”.

For `CC(C)COC(=O)c1ccccc1O`, which Potency is on record?
The Potency was “inactive”.

For `CC(C)CCCC(C)CCCC(C)CCCCC(C)CCCC(C)CCCC(C)C` (stereo not given), which Potency is on record?
The Potency was “inactive”.

For `NCCN1CCNC1=O`, which Potency is on record?
The Potency was “inactive”.

For `CCCC(C)C(=O)O` (stereo not given), which Potency is on record?
The Potency was “inactive”.

With `CCN(CC)C(=O)c1ccc(O)c(OC)c1` as the compound, how does the Potency read?
Its Potency is “inactive”.

For `CN1[C@@H]2CC[C@H]1CC(NC(=O)n1c(=O)[nH]c3ccccc31)C2` (stereo not given in full), which Potency is on record?
The Potency was “inactive”.

For `CC1(C)OC(=O)Nc2ccc(Br)cc21`, which Potency is on record?
Its Potency is “inactive”.

With `CC/C=C\C#N` as the compound, how does the Potency read?
Its Potency is “inactive”.

Which Potency does the source give for `CC(C)(O)Cc1ccccc1` here?
Its Potency is “inactive”.

With `CC12CCC(CC1=O)C2(C)C` (stereo not given) as the compound, how does the Potency read?
Its Potency is “inactive”.

With `C1C2OC2C2C1C1CC2C2OC12` (stereo not given) as the compound, how does the Potency read?
Its Potency is “inactive”.

For `c1ccc(CCCc2ccccn2)cc1`, which Potency is on record?
The Potency was “inactive”.

With `COc1ccc(COC=O)cc1` as the compound, how does the Potency read?
Its Potency is “inactive”.

For `Cn1cnc2c(=O)[nH]c(N)nc21`, which Potency is on record?
The Potency was “inactive”.

With `CO[Si](OC)(OC)OC` as the compound, how does the Potency read?
Its Potency is “inactive”.

With `OC[C@H]1O[C@@H]2O[C@H]3[C@H](O)[C@@H](O)[C@@H](O[C@H]4[C@H](O)[C@@H](O)[C@@H](O[C@H]5[C@H](O)[C@@H](O)[C@@H](O[C@H]6[C@H](O)[C@@H](O)[C@@H](O[C@H]7[C@H](O)[C@@H](O)[C@@H](O[C@H]8[C@H](O)[C@@H](O)[C@@H](O[C@H]9[C@H](O)[C@@H](O)[C@@H](O[C@H]1[C@H](O)[C@H]2O)O[C@@H]9CO)O[C@@H]8CO)O[C@@H]7CO)O[C@@H]6CO)O[C@@H]5CO)O[C@@H]4CO)O[C@@H]3CO` as the compound, how does the Potency read?
The Potency was “inactive”.

With `CC1CCN(CCCC(=O)c2ccc(F)cc2)CC1` as the compound, how does the Potency read?
Its Potency is “inactive”.

Which Potency does the source give for `CC(C=O)Cc1ccc(C(C)C)cc1` (stereo not given) here?
The Potency was “inactive”.

For `Cc1ncc(CSSCc2cnc(C)c(O)c2CO)c(CO)c1O`, which Potency is on record?
Its Potency is “inactive”.

Which Potency does the source give for `CCCOCC(C)OCC(C)O` (stereo not given) here?
Its Potency is “inactive”.

For `O=C(O)Cc1cc(I)c(Oc2cc(I)c(O)c(I)c2)c(I)c1`, which Potency is on record?
Its Potency is 19.1 µM (active).

With `CC(=O)OC(C)(C)C` as the compound, how does the Potency read?
Its Potency is “inactive”.

For `CCOC(=O)Cn1c(=O)sc2cccc(Cl)c21`, which Potency is on record?
The Potency was “inactive”.

For `NCC[C@H](O)C(=O)N[C@@H]1C[C@H](N)[C@@H](O[C@H]2O[C@H](CN)[C@@H](O)[C@H](O)[C@H]2O)[C@H](O)[C@H]1O[C@H]1O[C@H](CO)[C@@H](O)[C@H](N)[C@H]1O`, which activity change, negative = cytotoxicity is on record?
Its activity change, negative = cytotoxicity is 0.328% [at 0.55 µM] (inactive).

For `CCCCCCCCCCCCCCC`, which Potency is on record?
Its Potency is “inactive”.

Which Potency does the source give for `c1ccc(SCCSc2ccccc2)cc1` here?
Its Potency is “inactive”.

For `CC(C)(C)C(=O)/C=C/c1ccc(Cl)cc1`, which Potency is on record?
Its Potency is “inactive”.

Which Potency does the source give for `CC(C)COC(=O)C(C)C` here?
Its Potency is “inactive”.

Which Potency does the source give for `O=S(=O)(O)c1ccccc1O` here?
The Potency was “inactive”.

Which Potency does the source give for `C#CC(O)C(CC)CCCC` (stereo not given) here?
Its Potency is “inactive”.

Which Potency does the source give for `COc1ccc(NC(C)=O)cc1` here?
The Potency was “inactive”.

Which Potency does the source give for `CN(C)N=Nc1ccccc1` here?
The Potency was “inactive”.

Which Potency does the source give for `N#CCN(CC#N)CCN(CC#N)CC#N` here?
Its Potency is “inactive”.

Which Potency does the source give for `C[C@H]1O[C@@H](n2cc(F)c(=O)[nH]c2=O)[C@H](O)[C@@H]1O` here?
Its Potency is “inactive”.

Which Potency does the source give for `CC(C)c1cccc(C(C)C)c1N` here?
The Potency was “inactive”.
